The text below walks through data of PubChem BioAssay AID2163 (National Center for Advancing Translational Sciences (NCATS), 2009).

The list shows a part of the results. Calls of active or inactive are those of the source.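 Rule for the calls: active = compounds that slowed 12-hLO product formation enough to yield a measured IC50 potency; inactive = the rest.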

Polyunsaturated fatty acid lipoxygenase ALOX12 (Homo sapiens), sequence (P18054 whole entry, looked up): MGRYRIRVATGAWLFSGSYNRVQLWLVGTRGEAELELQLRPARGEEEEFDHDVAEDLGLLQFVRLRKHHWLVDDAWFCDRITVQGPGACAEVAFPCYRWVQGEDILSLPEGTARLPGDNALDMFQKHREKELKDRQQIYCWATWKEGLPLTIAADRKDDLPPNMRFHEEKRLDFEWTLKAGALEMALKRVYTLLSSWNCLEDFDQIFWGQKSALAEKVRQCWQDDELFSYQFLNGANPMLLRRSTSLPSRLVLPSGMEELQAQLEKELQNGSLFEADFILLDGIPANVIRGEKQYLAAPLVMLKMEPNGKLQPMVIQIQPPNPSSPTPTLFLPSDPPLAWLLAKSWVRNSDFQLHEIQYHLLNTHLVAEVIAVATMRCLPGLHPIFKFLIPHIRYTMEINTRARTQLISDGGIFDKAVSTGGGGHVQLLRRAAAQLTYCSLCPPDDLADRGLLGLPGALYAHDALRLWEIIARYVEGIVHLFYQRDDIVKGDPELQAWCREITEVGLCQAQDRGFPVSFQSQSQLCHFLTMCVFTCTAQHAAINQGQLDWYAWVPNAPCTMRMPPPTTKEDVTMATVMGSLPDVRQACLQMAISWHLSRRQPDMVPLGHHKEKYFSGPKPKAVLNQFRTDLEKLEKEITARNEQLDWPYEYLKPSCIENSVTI

This test concerns the target Polyunsaturated fatty acid lipoxygenase ALOX12 (Homo sapiens) (UniProt P18054). Description: Cuvette-Based Assay for Inhibitors of 12-hLO (12-human lipoxygenase): 8HQ Series - Round 1. The following applies: purified 12-hLO, cuvette UV 234 nm product formation. Here is the method: Assay Provider: Holman, T.R., University of California, Santa Cruz Screening Center PI: Austin, Christopher P. Screening Center: NIH Chemical Genomics Center The enzyme activity of 12-hLO was determined by a direct measurement of product formation by monitoring the absorbance at 234 nm in a 2 mL cuvette. IC50 values of inhibitors were obtained by measuring the enzymatic rate at a variety of concentrations (Carroll et al, Segraves et al).
For control experiments, 2 mL of substrate buffer (10 uM arachidonic acid / 25 mM HEPES / 0.01% (v/v) Triton X-100, pH 8.0) was aliquoted in a cuvette with a magnetic stir bar. After equilibrium was ensured, an aliquot of inhibitor solvent was added (DMSO), and equilibrium was once again assured. The reaction was started by adding enzyme to the cuvette and the reaction was followed until completed. The inhibition experiments were performed as above, except the actual inhibitory compound was added instead of vehicle. To achieve an IC50, typically 5 concentrations of the inhibitor were studied. If the inhibitor concentration was constant, then five different reaction volumes were used. […] 3; No change in absorbance ensured. […] 5; No change in absorbance ensured. […]
For the compound `CC(=O)NC(c1cccs1)c1cc(Cl)c2cccnc2c1O` (stereo unspecified), the Potency is 1000 nM (active).
